Sensor-assay potency score (higher = more potent) data for 39 sequences are collected here from the OligoGym collection.
Note: reference of the scale not given here.

The target in one test is C2orf57. The test can be described thus: pooled miR-30 sensor sort-seq; sequence = guide strand. Conditions: shRNA.
TTGTCCTTGCGTCTTGAACCTG: the sensor-assay potency score (higher = more potent) was -1.12.

Sequence TGTCCTTGCGTCTTGAACCTGC registered a sensor-assay potency score (higher = more potent) of 0.175. The same measure, in the same setting: the result for TAAAGCTTCAGCTTCAGGGTGT reads 0.632.

As to AAAACCACTAGACTCTGACTTG, the sensor-assay potency score (higher = more potent) was -0.273.

The next test has as its target C2orf70. Described as above. Particulars: shRNA.
Regarding TAAAAGGTGCCACTTCTTCTTT, the sensor-assay potency score (higher = more potent) is -0.951.

Take TAGCAGTCTCTCTTTTTCCGCT: the sensor-assay potency score (higher = more potent) is -0.538.

For the sequence TTCGTAAGCTCTGTGGAGCGAT, the sensor-assay potency score (higher = more potent) was -0.412. On the same count and under the same terms, to TAGAAATTCGTAAGCTCTGTGG belongs -0.326; to TTGTCTTGATAGTACTTCCGAT, -0.575; to TAGGTCTTCAGGTTCTCGGGGG, 0.319. On the same count and under the same terms, to TGTCTTGATAGTACTTCCGATG belongs -1.09; to TAGTCTTAAAAGGTGCCACTTC, -0.307; to TTGATAGTACTTCCGATGCTGC, -0.858. Same read-out and setting: the result for TACTTGAGGGTGGTGGTGCCGT reads -0.758. In the case of TTGAACTCGGTCAGTAGGGTGC, the sensor-assay potency score (higher = more potent) was -0.0549. The same measure, in the same setting: the result for TTGGTGGAGAAGATGGTGGGGA reads 0.218.

A further test has as its target C2orf76. The description is as above. Conditions: shRNA.
TGTAGTTCTTATAATCTTCTTC: the sensor-assay potency score (higher = more potent) was found to be 0.298. In the case of TTTGTAGTTCTTATAATCTTCT, the sensor-assay potency score (higher = more potent) is -0.217. The same measure, in the same setting: to TAAAGGGATATCTTGCTTTAGA belongs -0.915. On the same count and under the same terms, to TTCGTCATCTTCCAAACTCAAC belongs -1.74; to TATCTTGCTTTAGAAATACGAT, -1.11; to TTTCAGAGTGCTGTCTTCTTTC, 0.204. As to TCTTCTTTCAGCAGGAGTCTTT, the sensor-assay potency score (higher = more potent) was -0.508. Same read-out and setting: to TTTCACTGGCGATTCCAGCTGC belongs 0.205; to TTTGTCTTTGATTTATGTGCTT, -0.117; to TTGTCTTTGATTTATGTGCTTG, -0.405. In the case of TATAATTTCTGAATGGTGGTGG, the sensor-assay potency score (higher = more potent) came out at 1.01.

A further test deals with C2orf79. The description is as above. Conditions: shRNA.
Take TAACACCAAGTATTGTACCAGG: the sensor-assay potency score (higher = more potent) was -0.742.

As to TTGCTCAAGCCACAGCATGTGG, the sensor-assay potency score (higher = more potent) was -1.1. Turning to TTGTGATAGATCCTTTCGTAAC, the sensor-assay potency score (higher = more potent) was -1.71. The same measure, in the same setting: to TCTTCTGTTGCAGGGTCTCGGC belongs -1.21; to TTAGGGTGGTCTCATCTGGGGC, -1.64.

Turning to TTTAGGGTGGTCTCATCTGGGG, the sensor-assay potency score (higher = more potent) was -0.919. The same measure, in the same setting: the result for TTCGTAACACCAAGTATTGTAC reads -0.56. The same measure, in the same setting: to TTTCGTAACACCAAGTATTGTA belongs 0.279; to TAGATCCTTTCGTAACACCAAG, -1.46; to TACAAGTGGCGATATTCTCTGG, -0.432.

TATTGTACCAGGACCTGCGGCT: the sensor-assay potency score (higher = more potent) was -0.203. Consider TTCTGTTGCAGGGTCTCGGCCA, for which the sensor-assay potency score (higher = more potent) is -0.447.
